Results from PubChem BioAssay (NCATS).
Results filed as inconclusive are left out. Calls of active or inactive are those of the source. Unless noted, calls come from the whole dose curve; as a rule, active = well fitted curve in the direction sought with a large enough effect; inconclusive = small, poorly fitted or top-dose-only effect, or another doubt; inactive = no such curve, though single readings can be large; an effect the other way counts as inactive or inconclusive.

What was measured:
OV90 = assay: Primary qHTS to identify gynecologic anti-cancer compounds using libraries of approved drugs and bioactive compounds (AID 1345084); conditions: Gynecologic cancer cell panel viability, ATPlite luminescence, 48 h; series mostly up to 57.5 µM; note: nearly all actives have a fitted effect of over 55% in size; note: potency is the fitted concentration of half-maximal effect
How it was run: (§1)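 Cytotoxicity screen measuring ATP content by luciferase luminescence. Each compound is applied at five concentrations for 48 h at 37 C with 5% CO2.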

PA-1 = assay: as above; conditions: Gynecologic cancer cell panel viability, ATPlite luminescence, 48 h; series mostly up to 57.5 µM
How it was run: as §1

Tov-21-G = assay: as above; conditions: Gynecologic cancer cell panel viability, ATPlite luminescence, 48 h; series mostly up to 57.5 µM
How it was run: as §1

Tov112D = assay: as above; conditions: Gynecologic cancer cell panel viability, ATPlite luminescence, 48 h; series mostly up to 57.5 µM
How it was run: as §1

[1] = target: Nuclear receptor subfamily 1 group I member 2 (Rattus norvegicus) (UniProt Q9R1A7); assay: qHTS assay for small molecule activators of the rat pregnane X receptor (rPXR) signaling pathway (AID 651751; call rule not given here; note: 0% is about no effect); conditions: rPXR reporter cells, luciferase (One-Glo), 24 h
Nuclear receptor subfamily 1 group I member 2 (Rattus norvegicus), sequence (Q9R1A7 whole entry, looked up): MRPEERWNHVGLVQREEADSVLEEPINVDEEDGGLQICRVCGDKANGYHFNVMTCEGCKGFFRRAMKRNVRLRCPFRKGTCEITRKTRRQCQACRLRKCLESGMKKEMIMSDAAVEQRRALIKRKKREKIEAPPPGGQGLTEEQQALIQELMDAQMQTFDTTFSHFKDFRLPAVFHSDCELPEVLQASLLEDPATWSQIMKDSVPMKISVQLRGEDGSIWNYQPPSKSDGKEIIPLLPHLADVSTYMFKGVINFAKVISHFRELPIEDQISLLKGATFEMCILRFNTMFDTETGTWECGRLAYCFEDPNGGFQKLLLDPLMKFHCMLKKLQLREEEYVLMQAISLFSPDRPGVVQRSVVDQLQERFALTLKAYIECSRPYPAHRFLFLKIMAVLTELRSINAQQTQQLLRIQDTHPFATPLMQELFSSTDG

[2] = qHTS assay for small molecule activators of the human pregnane X receptor (PXR) signaling pathway (AID 720659; call rule not given here; note: 0% is about no effect)
[3] = Drug repurposing screens with cells derived from glioblastoma tumor samples (AID 1345199); conditions: GBM patient neurospheres viability, ATP luminescence, 48 h; Potency: tumour line A unless noted; series mostly up to 45.9 µM; note: nearly all actives have a fitted effect of over 40% in size; note: potency is the fitted concentration of half-maximal effect
How it was run: (§2)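 Four patient lines of CD133+ GBM neurospheres were screened at several concentrations; hits were retested in those lines plus three slower-growing GBM lines, using 48-hour treatment and ATP-based viability.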

SKOV3 = assay: Primary qHTS to identify gynecologic anti-cancer compounds using libraries of approved drugs and bioactive compounds (AID 1345084); conditions: Gynecologic cancer cell panel viability, ATPlite luminescence, 48 h; series mostly up to 57.5 µM; note: nearly all actives have a fitted effect of over 55% in size; note: potency is the fitted concentration of half-maximal effect
How it was run: as §1

astro = assay: Drug repurposing screens with cells derived from glioblastoma tumor samples (AID 1345199); conditions: viability, ATP luminescence, 48 h; series mostly up to 45.9 µM; note: nearly all actives have a fitted effect of over 40% in size; note: potency is the fitted concentration of half-maximal effect
How it was run: as §2

[4] = qHTS assay to identify inhibitors of the type 1 interferon - major histocompatibility complex class I in skeletal muscle: Counter screen cell viability and HiBit confirmation (AID 1347412); conditions: iHSKM muscle cells + IFN-b, HiBiT or CellTiter-Glo, 24 h; HiBiT; note: potency is the fitted concentration of half-maximal effect; nearly all actives have a fitted effect of over 60% in size
How it was run: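 Myoblasts (C25cl48, HLA-B HiBiT) seeded in medium without dexamethasone, IFN-b 4 ng/ml added except unstimulated columns; 1 hr later compounds pinned (12-pt 1:3, top 46 uM final). Incubated 24 hrs, lysed 10 min, luminescence measured.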

CC(C)N(CCNC(=O)CN1CCCC1=O)C(C)C
inactive: Potency (OV90) | Potency (PA-1) | Potency (Tov-21-G) | Potency (Tov112D)

COc1nn(CSP(=S)(OC)OC)c(=O)s1
inactive: Potency (OV90) | max response [1] -6.79% | outcome [2]

O=C(O)CCCOc1ccc(Cl)cc1Cl
inactive: Potency (OV90) | Potency (PA-1) | Potency (Tov-21-G) | Potency (Tov112D) | Potency [3] | max response [1] 8.43% | outcome [2]

C=CCC1=C(C)C(OC(=O)C2C(C=C(C)C)C2(C)C)CC1=O (stereo not given)
inactive: Potency (OV90) | Potency (Tov-21-G) | Potency (Tov112D)

CC(Cc1ccc(O)cc1)NCC(O)c1cc(O)cc(O)c1 (stereo not given)
inactive: Potency (PA-1) | Potency (SKOV3) | Potency (Tov-21-G) | Potency (Tov112D) | Potency [3] | Potency (astro)

CC(C)(C)NC[C@H](O)c1ccc(O)cc1Cl
inactive: Potency (OV90) | Potency (Tov-21-G) | Potency (Tov112D) | Potency [3] | Potency (astro)

O=[N+]([O-])/N=C1\NCCN1Cc1ccc(Cl)nc1
inactive: Potency (OV90) | Potency (PA-1) | Potency (SKOV3) | Potency (Tov-21-G) | Potency (Tov112D) | Potency (astro) | max response [1] 4.35% | outcome [2]

CO/C=C(/C(=O)OC)c1ccccc1Oc1cc(Oc2ccccc2C#N)ncn1
active: Potency (OV90) 17.8 µM | Potency (SKOV3) 7.94 µM | Potency (astro) 14.1 µM

Cc1cc(O)ccc1Cl
inactive: Potency (PA-1) | Potency (SKOV3) | Potency (Tov-21-G) | Potency (Tov112D) | Potency [3] | Potency (astro) | max response [1] -6.09% | outcome [2]

Nc1c(Cl)c(Cl)c(Cl)c(Cl)c1Cl
inactive: Potency (OV90) | Potency (PA-1) | Potency (Tov-21-G) | Potency (Tov112D) | Potency [3] | Potency (astro) | max response [1] 0.456% | outcome [2]

O=C(N[C@@H](COc1ccc2[nH]c(=O)[nH]c2c1)c1ccccc1)c1cccn(Cc2ccc(F)c(F)c2)c1=O
inactive: Potency (OV90) | Potency (PA-1) | Potency (Tov-21-G) | Potency (Tov112D)

COCCOCCO
inactive: Potency (PA-1) | Potency (SKOV3) | Potency (Tov-21-G) | Potency (Tov112D) | Potency [3]

CCC(=O)O[C@@H]1C=C2CCC3C(CCC4(C)C3CC[C@@H]4OC(=O)CC)C2CC1 (stereo not given in full)
inactive: Potency (PA-1) | Potency (SKOV3) | Potency (Tov-21-G) | Potency (Tov112D)

CCC1(CCC(C)C)C(=O)NC(=O)NC1=O
inactive: Potency (OV90) | Potency (PA-1) | Potency (Tov-21-G) | Potency (Tov112D) | Potency [3] | Potency (astro)

CC(=O)[O][Hg][c]1ccccc1
active: Potency (OV90) 12.6 µM | Potency (PA-1) 3.16 µM | Potency (SKOV3) 3.55 µM | Potency (Tov-21-G) 2.51 µM | Potency (Tov112D) 5.01 µM | Potency (astro) 1.26 µM

CCN1CCN(C(=O)Cc2ccc(Nc3ncc(F)c(Nc4ccc(C(=O)Nc5ccccc5Cl)cc4)n3)cc2)CC1
inactive: Potency (OV90)
active: Potency (PA-1) 25.1 µM | Potency (SKOV3) 15.8 µM | Potency (Tov-21-G) 28.2 µM | Potency (Tov112D) 2.51 µM | Potency [4] 14 µM

CCOCCOC(C)=O
inactive: Potency (OV90) | Potency (SKOV3) | Potency (Tov-21-G) | Potency (Tov112D) | Potency [3] | Potency (astro) | max response [1] -2.9% | outcome [2]

Nc1ccc(Cl)cc1
inactive: Potency (PA-1) | Potency (SKOV3) | Potency (Tov-21-G) | Potency (Tov112D) | Potency [3] | Potency (astro) | max response [1] 3.79% | outcome [2]

COC(C)(C)CCCC(C)C/C=C/C(C)=C/C(=O)OC(C)C (stereo not given)
inactive: Potency (OV90) | Potency (PA-1) | Potency (SKOV3) | Potency (Tov-21-G) | Potency (Tov112D) | Potency (astro)

Fc1cc(Br)ccc1CBr
inactive: Potency (OV90) | Potency (PA-1) | Potency (Tov-21-G) | Potency (Tov112D)

CC(C)Oc1cccc(NC(=O)c2ccccc2C(F)(F)F)c1
inactive: Potency (astro)
active: Potency (OV90) 31.6 µM

S=C(SSC(=S)N1CCCCC1)N1CCCCC1
inactive: Potency [3] | Potency (astro)
active: Potency (OV90) 10 µM | Potency (SKOV3) 3.98 µM | Potency (Tov112D) 14.1 µM

O=[N+]([O-])c1cc([N+](=O)[O-])c2ccccc2c1
inactive: Potency (OV90) | Potency (PA-1) | Potency (Tov-21-G) | Potency (Tov112D) | Potency [3] | outcome [2]

Cc1[nH]nc2ccc(-c3cncc(OC[C@@H](N)Cc4c[nH]c5ccccc45)c3)cc12
active: Potency (OV90) 5.62 µM | Potency (PA-1) 0.794 µM | Potency (Tov-21-G) 0.708 µM | Potency (Tov112D) 1 µM | Potency [4] 1.11 µM
